Experimental findings from PubChem BioAssay AID1946 (Johns Hopkins Ion Channel Center, 2009) are described below.

About 180 (7.5%) of roughly 2,400 compounds were called active. This excerpt belongs to a sample that is enriched for actives. Unmarked numbers belong to inactive results.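 Rule for the calls: active = readout below zero, meaning a drop past 3 SD under the dofetilide-free negative control mean; inactive = the rest.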

In this test the target is Potassium voltage-gated channel subfamily KQT member 2 (Rattus norvegicus) (UniProt O88943). The experiment in a line: KCNQ2 blockade in CHO cells – cell-based, FluxOR thallium flux, counter-screen for hERG block protector project, confirmation (AID 1946). The conditions noted are these: FluxOR thallium flux fluorescence, at 10 µM, hits give low values, zero marks the 3-SD hit cutoff. (In general: The purpose of a counterscreen is to sort out artefacts and off-target activity.)
Potassium voltage-gated channel subfamily KQT member 2 (Rattus norvegicus), sequence (O88943 whole entry, looked up): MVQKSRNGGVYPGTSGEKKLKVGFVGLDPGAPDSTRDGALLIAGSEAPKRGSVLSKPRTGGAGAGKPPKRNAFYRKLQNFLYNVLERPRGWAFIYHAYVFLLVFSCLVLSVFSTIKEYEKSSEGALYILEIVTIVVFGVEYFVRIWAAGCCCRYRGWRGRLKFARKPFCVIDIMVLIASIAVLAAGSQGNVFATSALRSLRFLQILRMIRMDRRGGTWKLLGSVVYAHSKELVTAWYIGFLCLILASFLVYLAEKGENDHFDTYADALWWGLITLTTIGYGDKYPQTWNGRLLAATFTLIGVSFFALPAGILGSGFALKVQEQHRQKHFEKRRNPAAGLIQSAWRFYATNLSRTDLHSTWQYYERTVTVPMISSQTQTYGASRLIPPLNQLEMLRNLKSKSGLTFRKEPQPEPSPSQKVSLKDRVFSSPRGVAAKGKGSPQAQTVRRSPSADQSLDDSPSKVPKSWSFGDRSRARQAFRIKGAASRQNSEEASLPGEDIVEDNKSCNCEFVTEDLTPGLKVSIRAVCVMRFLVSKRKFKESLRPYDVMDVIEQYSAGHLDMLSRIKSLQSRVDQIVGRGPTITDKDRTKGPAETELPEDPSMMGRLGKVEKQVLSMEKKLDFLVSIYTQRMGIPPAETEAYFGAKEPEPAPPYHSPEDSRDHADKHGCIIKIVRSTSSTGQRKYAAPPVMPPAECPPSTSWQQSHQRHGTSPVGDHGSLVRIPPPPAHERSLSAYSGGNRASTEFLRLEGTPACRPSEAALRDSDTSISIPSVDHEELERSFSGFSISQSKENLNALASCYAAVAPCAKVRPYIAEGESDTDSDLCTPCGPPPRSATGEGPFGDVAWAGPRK
Regarding `COC(=O)c1ccc(NC(=O)COC(=O)C2CC(=O)N(Cc3ccccc3)C2)cc1` (centres undefined), the activity change vs negative control was -5.2% (active).

For the compound `O=c1cc(-c2ccccc2)cc(-c2ccccc2)n1O`, the activity change vs negative control is 72.2%.

Turning to `CCOC(=O)c1sc2nc(C)nc(SCC(=O)N(C)C3CCS(=O)(=O)C3)c2c1C` (centres undefined), the activity change vs negative control was 20.9%. Turning to `CC(NC(=O)NC1CCCCC1)c1ccc2c(c1)OCO2` (centres undefined), the activity change vs negative control is 72.4%. Turning to `O=C(NC(=S)Nc1nc2ccc(F)cc2s1)c1ccco1`, the activity change vs negative control is 82.7%. On to `Cc1ccc(-c2c(=O)n(O)c3ccccc3[n+]2[O-])cc1`, for which the activity change vs negative control was 88.6%. Consider `CSc1ccccc1-n1nnnc1SCC(=O)Nc1cc(C)ccc1C`, for which the activity change vs negative control is 2.3%. For the compound `COc1ccc(-c2csc(NC(=S)NC(=O)c3ccco3)n2)cc1`, the activity change vs negative control was 21.1%.

Consider `Cn1c(NNC(=O)C(c2ccccc2)c2ccccc2)cc(=O)n(C)c1=O`, for which the activity change vs negative control is 12.8%. For `CC(C)(C)C1(O)CC(C(F)(F)F)=NN1C(=O)Cc1ccc([N+](=O)[O-])cc1` (centres undefined) the value was 10.6%; for `Cc1ccc(C(=C2C3C=CC2C2C(=O)NC(=O)C32)c2ccc(C)cc2)cc1` (centres undefined), -2.6% (active); for `S=c1[nH]cnc2scc(-c3ccc(Cl)cc3)c12`, 49.5%.

`COc1cc(NC(=O)c2ccccc2)c(OC)cc1NC(=O)Cc1ccc(Br)cc1`: the activity change vs negative control was 26.8%. On to `COc1cccc([C@@H]2Oc3ccc(OC)cc3C(=O)[C@H]2OC(=O)NCc2ccc3c(c2)OCO3)c1`, for which the activity change vs negative control was 2.3%. Then `COc1ccc(CS(=O)(=O)CC2(O)CCN(C(=O)c3cccc(C(F)(F)F)c3)CC2)cc1`, with -2.4% (active); and `Fc1cccc2sc(Nc3nc4c(F)cccc4s3)nc12`, with 30.2%; and `NC(=O)c1cccc(N=Cc2cc(Cl)cc(Cl)c2O)c1`, with 43.3%.

Regarding `O=c1c(-c2cccc3ccccc23)[n+]([O-])c2ccccc2n1O`, the activity change vs negative control was 27.4%. For `Cc1ccc(-n2nc3ccc(N)cc3n2)c(C)c1` the value was -14.5% (active). On to `O=c1c(O)c(-c2ccc3c(c2)OCO3)oc2ccccc12`, for which the activity change vs negative control was 35%. Regarding `S=C(N/N=C/c1ccccc1Cl)Nc1cccc(Cl)c1Cl`, the activity change vs negative control was 30.4%. Consider `Cc1onc(-c2ccccc2)c1C(=O)NC(=S)Nc1sc2c(c1C#N)CCCC2`, for which the activity change vs negative control is 10.5%.

For the compound `COc1ccc(-c2cc(=O)oc3cc(OCC(C)=O)ccc23)cc1`, the activity change vs negative control was -6.4% (active). For `Cc1cccc(N=Cc2cc(Br)cc(Cl)c2O)c1` the value was 61.7%; for `CCOc1ccccc1C(=O)NC1CC2CCCC(C1)N2Cc1nnnn1Cc1ccco1` (centres undefined), -2.8% (active); for `CCCOc1ccc(CN(CCC#N)C(=S)NC(=O)c2ccccc2)cc1`, 35.1%. For `CCc1cc2c(=O)n(CCC(C)C)c(=S)[nH]c2s1` the value was 83.4%; for `COc1cccc(C(=O)NNC(=O)C(=O)Nc2ccc(C)c(Cl)c2)c1`, 98.2%; for `CN(C)Cc1c(C(=O)N/N=C/c2ccccc2OCc2c(F)cccc2Cl)nnn1-c1nonc1N`, -0.5% (active). As to `COc1ccc(-n2c(=S)[nH]c3ccccc3c2=S)cc1`, the activity change vs negative control was 22.2%.

Take `C=CCSc1nc2sc3c(c2c(=O)n1CC)CCc1ccccc1-3`: the activity change vs negative control is 35%. For `CCSc1nc(=S)cc(C)[nH]1` the value was 78.1%. `COc1cc(C2c3c(n[nH]c3C)C(=O)N2c2ccc(C)cc2)ccc1O` (centres undefined): the activity change vs negative control is -5% (active). On to `CC(=O)OCC1O[C@@H](O[C@@H]2C[C@H]3C(C)(C)[C@H](OC(C)=O)CC[C@]3(C)[C@H]3CC[C@]45C[C@]4(CC[C@H]5[C@@H](C)C[C@@H](O)[C@H](O)C(C)(C)O)[C@@]32C)[C@H](O)[C@@H](O)[C@@H]1O` (some centres undefined), for which the activity change vs negative control was 32.4%. As for `Cc1ccc(NC(=S)NC(=O)c2ccc(-c3ccccc3)cc2)cc1`, the activity change vs negative control is 10.9%. For `COc1cc(C2C(C#N)=C(N)Oc3c2ccc2ccccc32)ccc1OCC(=O)Nc1ccc(C)cc1` (centres undefined) the value was -0.6% (active); for `COc1cc(NC(=O)CCCOc2ccc(Cl)cc2Cl)c(C(=O)O)cc1OC`, 4.3%; for `CC1=NN(C(=O)c2ccc(Cl)cc2)C(O)(c2ccccc2)C1` (centres undefined), 16%. `C=CCn1c(=S)[nH]c2ccc(Br)cc2c1=O`: the activity change vs negative control is 40.2%. For `O=C(NC(=S)Nc1ccccc1)c1cccs1`, the activity change vs negative control is 17.9%. As for `COc1cccc2sc(Nc3nc(-c4ccccn4)cs3)nc12`, the activity change vs negative control is 34.8%.

Take `CN(C(=S)NC(=O)c1ccccc1)C1CCCCC1`: the activity change vs negative control is 29.8%. With `Cc1cc(-c2nnc(SCC(=O)Nc3ccc(C(F)(F)F)cc3)n2C)no1`, the activity change vs negative control was 8.3%. With `CCOC(=O)C(=CNc1ccc(OC)cc1[N+](=O)[O-])C(=O)OCC`, the activity change vs negative control was 13.9%. In the case of `Cc1ccc(NS(=O)(=O)c2cn(C)c(=O)n(C)c2=O)c(C)c1`, the activity change vs negative control was 14.1%.

Regarding `CCn1c(=S)[nH]c2c(c1=O)C(C)(C)Cc1ccccc1-2`, the activity change vs negative control is 49.8%. For `O=C(NC(=S)NCc1ccccc1)c1ccc(Br)o1`, the activity change vs negative control was 93.4%. Then `CCN(CC)c1ccc(NC(=S)NC(=O)c2ccco2)cc1`, with 67.2%; and `O=C1NC(=S)S/C1=C\c1ccc2ccccc2c1`, with 75.1%. `Oc1c(Br)cc(Cl)cc1C=Nc1ccccc1Br`: the activity change vs negative control was 57.7%. Consider `Oc1ccc(N2CCN(C(c3cccnc3)c3nnnn3Cc3ccccc3)CC2)cc1` (centres undefined), for which the activity change vs negative control is 19.3%.

As to `C=CCNC(=S)Nc1sc2c(c1C(=O)OCC)CC(C)(CC)OC2` (centres undefined), the activity change vs negative control was 38.9%.

As to `O=C(Nc1cccc(N=Cc2cc(Cl)cc(Br)c2O)c1)c1ccco1`, the activity change vs negative control is 53.8%. As to `CCCn1nnnc1NC(=O)c1cc(Cl)ccc1Cl`, the activity change vs negative control was -2% (active). Then `Cc1ccc(-n2c(C)cc(C(=O)CN3CCOCC3)c2C)cc1`, with 10.9%. For `CCOC(=O)c1n[nH]n2c1nc(=S)c1ccccc12` the value was 77.4%; for `CCC(=O)Nc1nnc(-c2ccccn2)o1`, -0.7% (active); for `Cc1ccc(C)n1-n1c(C)nc2scc(-c3ccccc3)c2c1=O`, -3.2% (active).

Regarding `COc1ccc(N2CC(C(=O)OCC(=O)Nc3ccccc3C)CC2=O)cc1` (centres undefined), the activity change vs negative control is 9%. Regarding `COc1ccc(C(=O)Nc2ccccc2C(=O)O)cc1Cl`, the activity change vs negative control was 19.2%. For `O=C(NNC(=S)NC(=O)c1sc2ccccc2c1Cl)c1ccc(Cl)cc1` the value was 32.9%. Turning to `CN1C(=O)c2ccc(C(=O)NCc3ccccc3)cc2C1=O`, the activity change vs negative control is 10.5%. Consider `CCN(Cc1ccccc1)C(=S)NC(=O)c1ccccc1Br`, for which the activity change vs negative control was 96.1%. With `COc1cccc(OC)c1OCCOCCN1CCN(C)CC1`, the activity change vs negative control is 6.8%.

For `COc1ccccc1NC(=O)C1CCCN1C(=O)NCc1ccccc1` (centres undefined), the activity change vs negative control was -1.2% (active).

`CCOC(=O)C1CCN(S(=O)(=O)c2cccc3nonc23)CC1`: the activity change vs negative control is 20.3%. As to `Cc1ccc(OCc2ccoc2C(=O)O)cc1C`, the activity change vs negative control was 45.7%.

Consider `COc1ccc(NC(=O)CSCC(=O)Oc2c(OC)cccc2OC)cc1`, for which the activity change vs negative control was -7.6% (active). For `O=C(CCC(=O)Nc1ccccc1)NNC(=O)c1ccco1` the value was 3.9%. Turning to `S=c1[nH]c(-c2ccccc2)cs1`, the activity change vs negative control was 85.5%.

Turning to `Cc1ccc(-c2onc3ccc(Cl)cc23)cc1`, the activity change vs negative control was -2% (active). Take `CCOC(=O)C(=CNc1cc(C)nn1C(C)(C)C)C(=O)OCC`: the activity change vs negative control was 13%. As for `Oc1ccc(Cl)cc1C1=NNC(c2cccs2)C1` (centres undefined), the activity change vs negative control is 36.9%.

Consider `O=C(NC(=S)N1CCCC1)c1ccc(Cl)cc1`, for which the activity change vs negative control is 26.1%.

As for `S=c1nc[nH]c2c1sc1nc(N3CCOCC3)c3c(c12)CCCC3`, the activity change vs negative control was 74.9%.

With `N#C/C(=N/Nc1ccc([N+](=O)[O-])cc1)C(=N)N1CCCCC1`, the activity change vs negative control is 17%.

On to `Cc1nn(-c2ccccc2)c(Cl)c1/C=C1\SC(=S)NC1=O`, for which the activity change vs negative control was 81.9%. Take `CCNC(=S)Nc1nc2c(cc1C(=O)OCC)CCCC2`: the activity change vs negative control is 29.4%.

With `Cc1ccc(-c2csc3nc[nH]c(=S)c23)cc1`, the activity change vs negative control is 62.4%. Regarding `O=c1c2cc(Br)ccc2nc(-c2ccc([N+](=O)[O-])cc2)n1O`, the activity change vs negative control was 66.7%.

Take `Cc1c(C)c2ccc(OCC(=O)N[C@@H](Cc3ccccc3)C(=O)O)cc2oc1=O`: the activity change vs negative control is 11.8%.

As for `O=C(NC(=S)N(CC1CCC1)CC1CCCO1)c1cccc([N+](=O)[O-])c1` (centres undefined), the activity change vs negative control was 63.2%.

For the compound `CC(C)(C)c1ccc(C(=O)CC(=O)c2cc(Cl)ccc2O)cc1`, the activity change vs negative control is 9.8%.

Turning to `C=CCn1c(N2CCCCCC2)nc2c1c(=O)n(C)c(=O)n2C`, the activity change vs negative control was 15.6%.

In the case of `CC(=O)Nc1ccc(S(=O)(=O)N2CCC(NC(=O)c3ccccc3)CC2)cc1`, the activity change vs negative control was 9.4%. For `Cc1ccccc1NC(=O)C(=O)NNC(=O)COc1ccc2ccccc2c1`, the activity change vs negative control was 48.1%.

Turning to `O=C(NC(=S)Nc1ccccc1F)c1ccc(Br)o1`, the activity change vs negative control is 81.1%. In the case of `CCN(CC)CCCNC(=O)c1cn(-c2cccc(OC)c2)c(=O)c2ccccc12`, the activity change vs negative control was -4% (active). With `COc1cccc2cc(-c3nc4ccccc4[nH]3)c(=O)oc12`, the activity change vs negative control was -9.4% (active). Regarding `OC(CNCCc1ccc(C(F)(F)F)cc1)COc1cccc2ccccc12` (centres undefined), the activity change vs negative control was -18.2% (active). Then `Cc1ccccc1C(=O)c1cn[nH]c1-c1ccccc1O`, with -4.7% (active). Then `Cc1ccc(S(=O)(=O)N(C)C)cc1NC(=S)NC(C)CCCC(C)C` (centres undefined), with -2.5% (active). In the case of `Cn1c(=O)c(Sc2ccccc2)c(O)c2ccccc21`, the activity change vs negative control is 23.4%. Consider `CN1N=C(C(=O)N2CCc3c([nH]c4ccccc34)C2c2c(F)cccc2Cl)CCC1=O` (centres undefined), for which the activity change vs negative control was 0.6%. Regarding `CCOC(=O)c1cnn(-c2nc(SC)nc3sc4c(c23)CCCC4)c1N`, the activity change vs negative control is 5.9%. Then `CCOC(=O)/C(C)=N/NC(=O)c1cccc([N+](=O)[O-])c1`, with 36.5%; and `Cc1ccccc1OC(=O)n1c(=S)oc2cc(Cl)ccc21`, with 33.4%; and `C=CCN(CC=C)C(=S)NC(=O)c1ccc(OC)cc1`, with 31.6%. With `S=c1[nH]nc(-c2n[nH]c3c2CCC3)n1/N=C/C=C/c1ccccc1`, the activity change vs negative control is -4.8% (active).
